High-throughput results as filed in PubChem.
A selection: hits, their analogues and other compounds. The true share with any hit is near 1.3%.
MEX-5 binding: MEX-5 zinc finger RNA-binding disruptors – biochemical, C. elegans, fluorescence polarization, MLPCN library, primary screen | Zinc finger protein mex-5 (Caenorhabditis elegans), Q9XUB2 | MEX-5/FITC-TCR2 RNA binding; active compounds read low | activity score (negative = inhibition of binding), % at 10 µM | 300,000 tested, 0.38% active;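 active = inhibition past about -25% in most replicates, and total fluorescence under double the plate's negative control median, limit read from the data; inconclusive = replicates evenly split on the limit, or fluorescence at least double controls; inactive = too little inhibition in most replicates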;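 note: 0% = DMSO and -100% = 5 µM competing unlabeled TCR2 RNA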
Target sequence (Q9XUB2 whole entry, looked up): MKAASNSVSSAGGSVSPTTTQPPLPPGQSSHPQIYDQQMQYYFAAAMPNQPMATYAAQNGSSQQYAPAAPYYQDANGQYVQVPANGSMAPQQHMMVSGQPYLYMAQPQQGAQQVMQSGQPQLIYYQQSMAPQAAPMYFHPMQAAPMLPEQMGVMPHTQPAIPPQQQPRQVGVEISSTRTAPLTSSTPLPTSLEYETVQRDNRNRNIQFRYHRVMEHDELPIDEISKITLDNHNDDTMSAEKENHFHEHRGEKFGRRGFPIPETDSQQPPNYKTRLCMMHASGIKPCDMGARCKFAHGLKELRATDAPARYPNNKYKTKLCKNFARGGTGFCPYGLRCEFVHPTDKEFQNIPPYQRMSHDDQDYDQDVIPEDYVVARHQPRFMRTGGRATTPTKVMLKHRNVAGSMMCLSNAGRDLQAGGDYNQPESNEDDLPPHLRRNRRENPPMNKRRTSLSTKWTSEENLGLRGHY
EBV gp42 block: Epstein-Barr virus gp42 inhibitors, primary screen, biochemical, uHTS, fluorescence polarization; 220,000 tested, 0.42% active; inhibition, % (tested at 21.74 µM); Fluorescence polarization binding assay, mP read-out; AID 1085, 2008; in the data active = inhibition above about 50%
Target sequence (Q1HVG2 whole entry, looked up): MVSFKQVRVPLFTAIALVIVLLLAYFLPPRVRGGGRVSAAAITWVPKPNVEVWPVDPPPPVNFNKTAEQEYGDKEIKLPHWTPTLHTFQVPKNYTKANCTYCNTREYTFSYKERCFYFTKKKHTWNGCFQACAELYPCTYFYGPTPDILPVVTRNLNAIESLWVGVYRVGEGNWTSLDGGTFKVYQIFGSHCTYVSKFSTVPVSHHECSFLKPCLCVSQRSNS
GLD-1 RNA inh: GLD-1/TGE RNA complex disruptors, primary screen, biochemical, fluorescence polarization; purified GLD-1 + fluorescein TGE RNA; inhibition, % at 5.96 µM; 320,000 tested, 0.44% active; AID 2280, 2010;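 active = percent inhibition above a per-plate cutoff, the plate mean of test compounds plus 3 SD, cut at about 30% in these data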;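 note: 0% = DMSO wells with GLD-1 and probe and 100% = wells lacking GLD-1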
BCLXL inh: inhibitors of human Bcl-xL, primary screen, biochemical, fluorescence polarization, HTS; GST-Bcl-xL / FITC-Bim BH3 peptide fluorescence polarization; AID 2129, 2009; 320,000 tested, 0.7% active; Bcl-2-like protein 1 (Homo sapiens), Q07817; inhibition, % at 10.9 µM;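 active = inhibition above the mean of all tested compounds plus 3 SD, cutoff set per campaign, cut at about 30% in these data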;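 note: 0% = DMSO wells and 100% = unlabeled Bim-BH3 peptide competitor; inhibitors lower millipolarization by displacing the labeled peptide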
MCL1-BIM inh: inhibitors of MCL1 binding to BIM-BH3, primary screen, biochemical, fluorescence polarization. inhibition, % at 10.9 µM. 320,000 tested, 0.68% active. AID 2057, 2009. Induced myeloid leukemia cell differentiation protein Mcl-1 (Homo sapiens), Q07820. GST-MCL1 / FITC-Bim-BH3 fluorescence polarization;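 active = inhibition above the mean inhibition of all tested compounds plus 3 SD, set per campaign, cut at about 40% in these data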;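 note: 0% = DMSO wells and 100% = unlabeled Bim-BH3 peptide control; higher means more loss of mP so more displacement of Bim peptide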
Bcl-xL conf: Bcl-xL inhibitors blocking Bim BH3 binding, confirmation, counter-screen for MCL1 inhibitor project, biochemical, fluorescence polarization; AID 2166, 2009; 1,700 tested, 54% active; GST-Bcl-xL / FITC-Bim BH3 peptide FP binding; shares compounds with MCL1-BIM inh; inhibition, % at 10.9 µM;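 active = inhibition above a cutoff equal to the mean inhibition of all tested compounds plus 3 SD, cut at about 30% in these data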;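 note: 0% = DMSO wells and 100% = unlabeled Bim BH3 control peptide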
MCL1 BIM confirm: inhibitors of MCL1 binding to BIM-BH3, confirmation, biochemical, fluorescence polarization, triplicate. inhibition, % at 10.9 µM. shares compounds with MCL1-BIM inh. AID 2168, 2009. GST-MCL1 / FITC-Bim-BH3 fluorescence polarization. 1,700 tested, 61% active;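 active = inhibition above the average of all tested compounds plus 3 SD, cut at about 40% in these data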;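 note: 0% = DMSO wells and 100% = unlabeled Bim-BH3 control peptide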
* hit, by the source's call; u = inconclusive; x = no result given; + = active, no number.

SMILES	MEX-5 binding	EBV gp42 block	GLD-1 RNA inh	BCLXL inh	MCL1-BIM inh	Bcl-xL conf	MCL1 BIM confirm
C/C(=N\Nc1ncnc2sc(C)c(C)c12)c1ccccn1	u	x	25.1	100.6*	100.5*	+	+
CN(C)C=Nc1c(Br)cc(Br)c2nonc12	u	0.7	-6.7	91.5*	69.0*	90.2*	115.5*
O=C(CN1CCSC1=O)N1CCN(S(=O)(=O)c2ccccc2)CC1	x	x	2.9	5.8	54.7*	5.4	10.6
C[n+]1cccc2ccc3c(c21)OC(N)=C(C#N)C3c1ccccc1 (stereo unspecified)	2.0	-48.2	5.7	-10.0	-15.0	x	x
O=C(O)c1cc(-c2ccc(/C=C3\NC(=O)N(c4ccc(Cl)cc4)C3=O)o2)ccc1Cl	u	11.3	4.3	28.9	72.1*	31.5*	54.8*
CC1Oc2ccccc2C=C1/C=C1/SC(N2CCOCC2)=NC1=O (stereo unspecified)	-3.0	-4.5	-5.2	-2.3	-3.6	x	x
Cc1c2ccccc2nc2ccccc12	-0.2	x	-8.6	-2.0	-0.6	x	x
Cc1oc(C(N)=O)nc1-c1ccccc1	0.7	-2.8	2.2	9.2	47.9*	6.3	11.2
O=c1c2ccccc2[nH]c2ccc(O)cc12	-5.9	x	108.1*	74.3*	89.3*	97.8*	144.8*
O=C(Nc1cc(Cl)ccc1N1CCCC1)C1=NN(c2ccccc2)C(=O)CC1	x	x	0.5	5.7	0.5	x	x
CCCN(Cc1nnc(-c2cccs2)o1)C(=O)CN1C(=O)NC2(CCCCC2C)C1=O (stereo unspecified)	x	x	1.1	-2.7	-6.3	x	x
CC(=O)c1c(-c2ccccc2)c2cc(Cl)ccc2n(C)c1=O	-1.3	x	-0.2	-0.4	0.0	x	x
Oc1ccc(/C=N/Nc2cc(N3CCCC3)nc(N3CCCC3)n2)cc1O	-2.6	-7.9	11.6	17.9	47.9*	14.7	13.9
Cc1cc2oc(=O)cc(CN3CCOCC3)c2cc1C(C)C	1.4	x	0.5	2.3	3.2	x	x
CC1CCN(CCCNC(=O)c2cc3c(=O)n(C)c4ccccc4c3n2C)CC1	-0.4	2.9	-1.8	5.7	3.9	x	x
c1coc(CNc2c3c(nc4ccccc24)CCC3)c1	-13.8	9.2	-101.7	65.0*	62.1*	14.5	9.8
Cn1c(=O)c(Nc2ccc(O)cc2)c2c3c(cccc31)C(=O)c1ccccc1-2	-16.5	127.1*	154.8*	164.1*	+	162.6*	+
CC(C)OC(=O)c1sc2nc(-c3ccccc3)ccc2c1N	-1.7	-17.9	2.6	4.8	5.6	x	x
Cc1ccc2c(c1)C(=O)c1ccccc1CS2=O (stereo unspecified)	0.7	-13.5	3.1	2.8	4.0	x	x
O=C(CSc1n[nH]c(=O)[nH]c1=O)Nc1cccc(S(=O)(=O)N2CCOCC2)c1	1.7	-11.4	-1.6	3.0	8.7	x	x
Cc1cc(-c2ccccc2)nc(N/N=C/c2ccccc2F)n1	0.3	x	2.3	1.4	-1.9	x	x
CCc1sc(C(=O)Nc2cccc(C(C)=O)c2)cc1C	1.9	6.0	2.9	5.8	-0.3	x	x
CN1CCCc2cc3c(C(F)(F)F)cc(=O)oc3nc21	u	131.6*	125.1*	155.3*	167.8*	141.2*	173.8*
Cc1ccc2[nH]c3c(c2c1)CN(C(=O)CN1CC(C)OC(C)C1)CC3 (stereo unspecified)	x	35.3	-1.2	60.6*	61.6*	51.0*	59.7*
O=C(O)c1cc(-c2ccc(/C=C3\NC(=O)N(c4ccccc4)C3=O)o2)ccc1Cl	-10.5	-2.0	8.5	22.9	30.7	x	x
SMILES	MEX-5 binding	EBV gp42 block	GLD-1 RNA inh	BCLXL inh	MCL1-BIM inh	Bcl-xL conf	MCL1 BIM confirm
CC1CC(C)CN(C(=O)COC(=O)c2ccc3c(c2)OCO3)C1 (stereo unspecified)	x	x	4.7	2.0	46.2*	-1.2	6.5
CCc1ccc[n+](-c2nc3ccccc3nc2C(=C=[N-])C#N)c1	-13.4	37.5	50.2*	87.7*	84.2*	21.0	27.0
CN(Cc1ccc(Br)s1)C(=O)CNC(=O)c1ccc2c(c1)OCO2	x	x	-2.8	0.5	-6.4	x	x
CC(=O)Nc1ccc2cc3ccc(NC(C)=O)cc3nc2c1	-35.6*	104.7*	-2.6	60.2*	62.8*	155.6*	194.8*
CC(=O)N1CCc2[nH]c3ccc(C)cc3c2C1	-11.9	x	17.8	15.6	18.4	x	x
COC(=O)C1=C(C(=O)OC)[C@@H]2N(C)c3ccc(OC)cc3[C@@]23C[C@@H](C(=O)OC)N(C(=O)c2cc(C)oc2C)C3=N1	0.9	x	5.4	2.2	16.4	x	x
COc1ccc(-c2cc(C(F)(F)F)c3c(N)c(C(=O)NCCSC)sc3n2)cc1	u	x	58.0*	79.8*	78.5*	80.6*	85.0*
COc1ccc(/C=N/NC(=O)C(=O)/C=C2\NC3(CCCC3)Cc3ccccc32)cc1	0.7	-10.7	0.3	6.3	11.6	x	x
O=C(O)C(S)C(S)C(=O)O (stereo unspecified)	-20.6	x	8.7	27.8	84.0*	37.8*	85.8*
Cc1ccc(NCN2C(=O)C3C4C=CC(C4)C3C2=O)cc1 (stereo unspecified)	2.9	-0.8	3.7	1.5	0.3	x	x
O=[N+]([O-])c1ccc2nc(-c3ccc(OC(F)F)cc3)cn2c1	-3.3	-14.3	14.2	12.6	93.5*	0.6	2.8
Cn1c(N)c(C(=O)CSc2nc(C3CC3)n(-c3ccccc3)n2)c(=O)[nH]c1=O	x	x	-4.3	10.1	69.3*	-12.1	-14.3
O=C(COC(=O)c1ccc(O)cc1O)NC12CC3CC(CC(C3)C1)C2	x	x	99.8*	139.1*	157.7*	10.5	16.2
CCCCC1=CC2=CC(=O)C(C)(OC(=O)CCC(=O)OC)C(=O)C2=CO1 (stereo unspecified)	-26.9*	x	54.0*	41.7*	61.9*	15.5	50.5*
CCc1[nH]nc2c1C1(CCN(C(=O)c3ccccc3)CC1)C(C#N)=C(N)O2	-1.8	-19.4	-4.2	2.2	-1.2	x	x
Cc1cc2cc(C=C(C#N)C#N)c(Cl)nc2cc1C	-2.9	-15.6	162.9*	193.2*	+	27.1	26.8
NC(=O)NC(=O)COC(=O)c1cccc(NS(=O)(=O)/C=C/c2ccccc2)c1	-1.0	2.7	5.4	-2.4	-3.6	x	x
